Assay outcomes deposited in PubChem by several laboratories.
A selection: hits, their analogues and other compounds. The true share with any hit is near 4.1%.
aSyn UTR inh = 5' untranslated region of α-synuclein, MLPCN primary screen; AID 1813; inhibition, % (tested at 7.5 µM); hit rate 0.82% among 300,000; alpha-synuclein 5'UTR reporter, inhibitor activity; in the data active = inhibition above about 60%;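 also: H4 neuroglioblastoma cells stably carrying SNCA 5'UTR luciferase fusion; 0% = DMSO wells and 100% = positive control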
Mdm2 MdmX PPI = disrupts the human Mdm2-MdmX interaction. O15151+Q00987. SaOS-2 split-luciferase Mdm2/MdmX complementation, luminescence. inhibition, % at 8 µM. AID 485346. hit rate 3% among 330,000;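 active = inhibition of at least 50% at 8 µM in the primary screen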
Target sequence (O15151 whole entry, looked up): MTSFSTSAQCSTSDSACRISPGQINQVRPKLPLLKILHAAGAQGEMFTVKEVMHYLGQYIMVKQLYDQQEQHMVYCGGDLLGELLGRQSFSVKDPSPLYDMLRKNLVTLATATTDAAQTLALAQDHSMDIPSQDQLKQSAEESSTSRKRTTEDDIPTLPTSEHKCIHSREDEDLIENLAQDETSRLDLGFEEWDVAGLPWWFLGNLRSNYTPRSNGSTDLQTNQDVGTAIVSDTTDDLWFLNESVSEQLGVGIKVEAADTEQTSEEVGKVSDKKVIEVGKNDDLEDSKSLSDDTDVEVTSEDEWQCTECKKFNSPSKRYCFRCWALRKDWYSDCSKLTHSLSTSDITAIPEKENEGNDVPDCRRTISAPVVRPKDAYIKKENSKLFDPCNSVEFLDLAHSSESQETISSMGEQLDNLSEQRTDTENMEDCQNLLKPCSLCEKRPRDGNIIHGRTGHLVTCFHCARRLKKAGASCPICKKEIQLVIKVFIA
Target sequence (Q00987 whole entry, looked up): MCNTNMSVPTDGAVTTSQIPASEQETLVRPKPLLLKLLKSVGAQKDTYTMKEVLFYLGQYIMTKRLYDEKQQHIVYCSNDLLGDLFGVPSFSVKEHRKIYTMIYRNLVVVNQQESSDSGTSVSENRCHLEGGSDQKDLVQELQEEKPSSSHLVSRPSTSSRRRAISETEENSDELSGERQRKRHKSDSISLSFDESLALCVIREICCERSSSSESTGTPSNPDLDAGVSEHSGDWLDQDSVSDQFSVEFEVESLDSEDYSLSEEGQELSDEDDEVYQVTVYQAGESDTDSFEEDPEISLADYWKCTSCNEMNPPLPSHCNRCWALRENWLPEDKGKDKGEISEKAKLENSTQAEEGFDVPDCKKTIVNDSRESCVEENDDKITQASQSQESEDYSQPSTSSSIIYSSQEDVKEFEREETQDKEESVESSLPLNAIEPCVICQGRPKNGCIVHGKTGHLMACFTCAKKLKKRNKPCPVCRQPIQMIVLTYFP
697 NFkB inh = inhibitors of the PMA/ionomycin-induced NF-kB reporter in 697 B cells. 697 B-cell NF-kB luciferase reporter, 16 h. inhibition, % at 4 µM. hit rate 0.33% among 330,000. AID 435022; in the data active = inhibition above about 35%
Gli-Sufu block = antagonists of Gli-Sufu signaling | inhibition, % at 5 µM | hit rate 0.74% among 340,000 | Sufu-KO-LIGHT fibroblasts, Gli luciferase reporter luminescence;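 active = inhibition above about 55%, limit read from the data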;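 also: 0% = DMSO-treated cells and 100% = wells with medium but no cells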
Jurkat NFkB inh = lowers PMA/ionomycin-induced NF-kB signal in Jurkat cells | hit rate 0.53% among 330,000 | AID 435003 | PMA/ionomycin-induced NF-kB luciferase reporter, luminescence | inhibition, % at 4 µM; in the data active = inhibition above about 50%
KLF5 inh = suppresses KLF5 promoter-driven expression; DLD-1 KLF5 promoter-luciferase reporter, luminescence; inhibition, % at 5 µM; hit rate 0.23% among 290,000;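 active = inhibition above a per-plate limit of that plate's mean compound inhibition plus 3 SD, cut at about 60% in these data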;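 also: 0% = DMSO wells and 100% = LY294002 at 200 µM; higher means less KLF5 promoter-driven luciferase light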
697 NFkB conf = lowers PMA/ionomycin-induced NF-kB signal in 697 B cells | shares compounds with 697 NFkB inh | 697 B-cell NF-kB luciferase, 16 h | inhibition, % at 4 µM | hit rate 35% among 2,000 | AID 449746; in the data active = inhibition mostly above about 28%, no sharp cut-off; inactive = mostly below about 22%
Starred values were filed as active, the others as inactive; i = inactive; ? = inconclusive; nt = no result shown.

SMILES	aSyn UTR inh	Mdm2 MdmX PPI	697 NFkB inh	Gli-Sufu block	Jurkat NFkB inh	KLF5 inh	697 NFkB conf
S=C(Nc1ccc(-c2nc3ccccc3[nH]2)cc1)Nc1cccnc1	-50	-55	-251	-10	-87	-100	-281
O=C(COC(=O)c1n[nH]c(=O)c2ccccc12)Nc1ccccc1F	nt	19	1	9	-4	nt	nt
O=C(Nc1ccc(C(=O)O)cc1)/C(=C\C=C\c1ccccc1)NC(=O)c1ccccc1Br	15	26	-85	-16	-20	-71	nt
CNC(=S)N/N=C/c1cn(CCOc2ccccc2OC)c2ccccc12	-1	40	35*	21	-13	-1	15
O=C(NCCCN1CCOCC1)c1cc(-c2cccs2)on1	-152	-45	48*	-5	-24	-51	24
CCn1c(=O)n(CC)c2cc(N3CCCC3)c(NC(=O)c3ccccc3OC)cc21	1	31	-16	20	-2	-49	nt
CCOC(=O)CSc1nc(C)cc(C)c1C#N	-6	12	12	-4	-6	-46	nt
COc1ccc(N=Nc2ccc3ccccc3c2)c(O)c1	16	-71	-324	-20	-140	-40	-307
CN(C(=O)COC(=O)c1ccc2c(=O)n3c(nc2c1)CCC3)c1ccccc1	8	14	21	-2	24	-32	nt
CC(C)C(NCC(=O)Nc1ccccc1C(=O)NC1CC1)c1ccccc1 (stereo not given)	nt	1	1	3	12	nt	nt
O=C(NCCc1ccc(Cl)cc1)C1CCCN1C(=O)Nc1ccccc1 (stereo not given)	-9	27	7	-1	2	-8	nt
Cc1ccoc1C(=O)Nc1ccc(CC(=O)O)cc1	84*	-2	66*	31	38	9	60*
O=C(NC1CCCCC1)c1cc(S(=O)(=O)N2CCCC2)ccc1Cl	-1	27	4	-10	-8	-21	nt
COc1nc(N(C)C)nc(N(OC)S(=O)(=O)c2ccccc2Cl)n1	10	-4	-23	2	-5	-23	nt
COc1ccccc1N(C(=O)c1snc(C(N)=O)c1N)C(C(=O)NCc1ccccc1)c1ccc(O)cc1 (stereo not given)	13	-2	10	1	-2	8	nt
CN(C(=O)CSCC(=O)O)C1CCCCC1	1	-10	29	1	2	17	nt
COc1ccccc1CNC(=O)COC(=O)c1cc2ccccc2o1	nt	13	6	3	3	nt	nt
CC(CC(=O)O)Nc1ccccc1O (stereo not given)	12	-30	10	2	3	-15	nt
CCN(CC)Cc1cc(Nc2c3ccccc3nc3c4ccccc4n(C)c23)cc(CN(CC)CC)c1O	nt	nt	nt	14	nt	nt	nt
O=C(O)CN1CCCCCC1=O	-20	10	5	-10	11	-29	nt
Cc1cc(C)c(C(=O)N2CCC(N3CCC(C(=O)NC(C)C)CC3)CC2)o1	3	17	-6	5	3	-12	nt
Cc1cc(OCC(=O)OCC(=O)NCc2ccco2)ccc1Cl	1	23	19	-8	5	nt	nt
COc1ccc(C2=Nn3c(nnc3-c3cccnc3)SC2)cc1	16	nt	nt	0	nt	-10	nt
C=CCOc1ccc(NC(=O)C(=O)NCCCn2ccnc2)cc1	?	-7	46*	10	7	-17	34*
COc1ccc(/C=C2\SC(=S)N(CCC(=O)Nc3cccc(C(=O)O)c3)C2=O)cc1	26	19	42*	6	-5	-59	39*
SMILES	aSyn UTR inh	Mdm2 MdmX PPI	697 NFkB inh	Gli-Sufu block	Jurkat NFkB inh	KLF5 inh	697 NFkB conf
COc1ccccc1/C=C1\SC(=S)N(CCC(=O)Nc2cccc(O)c2)C1=O	4	3	35*	20	-12	10	31*
CCOc1ccccc1NC(=O)C(=O)N/N=C/c1ccc([N+](=O)[O-])cc1	-16	21	39*	36	2	-14	20
Cc1c(CCC(=O)N2CCC[C@H]2C(=O)O)c(=O)oc2cc3oc4c(c3cc12)CCCC4	77*	6	60*	7	-22	-6	42*
c1ccc(CSc2ncnc3sccc23)cc1	-16	-7	7	-10	-1	-43	nt
Cc1ccc(S(=O)(=O)N2CCCCC2CCNC(=O)C(=O)NCc2ccncc2)cc1 (stereo not given)	56	-34	53*	18	-2	nt	52*
O=C(Nc1cccc(S(=O)(=O)N2CCCC2)c1)c1ccccc1OC(F)F	10	10	-5	-5	6	-19	nt
Cc1noc(C)c1COc1ccc(C(=O)O)cc1	16	-17	5	5	14	-30	nt
COc1ccc(/C=N\n2nnc3ccccc32)cc1	73*	-149	-294	-134	-147	-111	-215
CCOc1ccc2[nH]c3c(N4CCN(c5ccccn5)CC4)ncnc3c2c1	-44	33	45*	44	0	-9	27
O=c1cc(Nc2ccc3c(c2)OCCO3)[nH]c(=O)n1-c1ccc(Cl)cc1	-22	26	38*	-24	-3	-31	24
Cc1ccc(C2=NCCn3c2c2ccc(C(F)(F)F)cc2[n+]3[O-])cc1	-46	9	-11	6	-3	nt	nt
CC(=O)c1cccc(NC(=O)c2cc(C(C)C)on2)c1	-101	-110	-85	-78	-99	-222	nt
CC[C@]1(c2ccccc2)C(=O)N(C(=O)OC)N1C(=O)OC	21	33	2	-1	10	-5	nt
COc1ccc(OC)c(NC(=O)CC2C(=O)NCCN2C(=O)c2ccccc2)c1 (stereo not given)	13	-13	11	27	-10	-43	nt
COc1ccc(CNC(=O)Cn2nc([N+](=O)[O-])c(Br)c2C)cc1OC	-4	-10	14	5	-20	-40	nt
Cc1c(CCC(=O)O)c(=O)oc2cc3oc4c(c3cc12)CCCC4	68*	-29	40*	18	1	-15	35*
COc1ccc(-c2cc(C(F)(F)F)nc(S(=O)(=O)CCCC(=O)Nc3cc(C)on3)n2)cc1OC	-3	nt	nt	8	nt	-30	nt
COc1cc(NC(=O)c2ccco2)c(OC)cc1NC(=O)c1cc(OC)c(OC)c(OC)c1	17	49	41*	11	6	-24	33*
Cc1cc(/C=c2\sc3nc4ccccc4n3c2=O)c(C)n1-c1ccc(C(=O)O)cc1	-62	nt	nt	-18	nt	-10	nt
COCc1ccc(C(=O)N2CCC(CCC(=O)Nc3cccc(C)c3)CC2)s1	43	-5	39*	9	19	-12	17
CCc1ccccc1NC(=O)CSc1nnc([C@@H]2CCCN2C(=O)OC(C)(C)C)o1	-32	-2	36*	-6	-15	-6	16
Cc1ccc(CNC(=O)CN2C(=O)COc3ccc(S(=O)(=O)N4CCCCC4)cc32)o1	13	-1	-12	-7	3	-19	nt
